Experimental data reported in PubChem BioAssay AID652058 (Broad Institute, 2013).
About 870 (72%) of roughly 1,200 compounds were called active. Inconclusive results (about 3%) are left out.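 The calls were made as follows: active = every test run fits a falling curve whose half-maximal concentration is at most twice the top valid dose; inconclusive = runs disagree, or flat 30 to 70% inhibition, or poor fit; inactive = every run inactive: flat, rising or weaker potency.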 So high a share suggests a set chosen from earlier hits. Not all results are given here. Measured potencies and affinities stand elsewhere.

experiment: blockers of HIV-1 ZM109 envelope-driven cell-cell fusion – HeLa effector, CEM target cells, luciferase, cherry-pick, dose response (AID 652058); conditions: HeLa Env/CEM cell fusion, 16-24 h; series mostly up to 35 µM; activity change, negative = inhibition: at the top concentration;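 also: 0% = neutral control wells and -100% = maraviroc 300 nM wells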

Activity change, negative = inhibition, inactive:
Cc1[nH]c2ccccc2c1/C=N\NC(=O)c1ccccc1Cl 39.8%
COc1ccc(CCNC(=O)C2CCCN(Cc3nc(-c4cccc(Cl)c4)oc3C)C2)cc1OC (stereo not drawn) -35.4%
O=C(NCc1cccc(F)c1)[C@@H]1[C@@H](CO)[C@@H]2Cn3c(ccc(-c4cccnc4)c3=O)[C@H]1N2CC1CC1 -17.1%
N#C[C@@H]1[C@H](c2ccc(-c3ccccc3F)cc2)[C@@H](CO)N1C(=O)Cc1ccccc1 -31.2%
CCCNC(=O)N1[C@H](C#N)[C@H](c2ccc(-c3cccc(OC)c3)cc2)[C@@H]1CO 127%
S=c1nc[nH]c2c1[nH]c1ccc(Cl)cc12 77%
Cc1cc(C(=O)CN2C(=O)c3ccccc3S2(=O)=O)c(C)n1C(C)C -55.3%
Cc1onc(-c2ccccc2)c1C(=O)NC(=S)NNC(=O)c1ccc(O)cc1 41%
Cc1onc(-c2ccccc2)c1C(=O)Nc1ccc(Br)cc1Cl -20.5%
COc1ccc(S(=O)(=O)NC[C@@H]2CC[C@H]3[C@H](CN3Cc3cc(F)ccc3F)O2)cc1 19.1%
CO[C@@H]1CN(C)C(=O)c2ccc(NS(C)(=O)=O)cc2OC[C@@H](C)N(C(=O)C2CCCCC2)C[C@H]1C 135%
CO[C@H]1CN(C)C(=O)c2cc(NC(=O)C3CCOCC3)ccc2OC[C@H](C)N(Cc2nccs2)C[C@H]1C -16.3%
CO[C@@H]1CN(C)C(=O)c2cc(NS(=O)(=O)c3ccc(C)cc3)ccc2OC[C@H](C)N(C(=O)NC(C)C)C[C@@H]1C 59.6%
CCS(=O)(=O)Nc1ccc2c(c1)C(=O)N(C)C[C@H](OC)[C@@H](C)CN(C(=O)C1CCC1)[C@H](C)CO2 101%
CCCC(=O)Nc1ccc2c(c1)OC[C@@H](C)N(C(=O)CN(C)C)C[C@H](C)[C@@H](OC)CN(C)C2=O -17.8%
CCC(=O)Nc1ccc2c(c1)C(=O)N(C)C[C@@H](OC)[C@H](C)CN(C(=O)CC)[C@@H](C)CO2 55.8%
CCCC(=O)Nc1ccc2c(c1)C(=O)N(C)C[C@@H](OC)[C@@H](C)CN(Cc1nccs1)[C@@H](C)CO2 1.12%
Clc1ccc2c(c1)C1=C(C(c3ccncc3)O2)C(c2ccc(Br)cc2)n2ncnc2N1 (stereo not drawn) 36.6%
COc1ccc(CC(=O)Nc2cccc(S(=O)(=O)N3CCCCCC3)c2)cc1OC -2.63% [at 16 µM]
CC1CCCC(C)N1CCCNC(=O)c1nn(C)c2c1CSc1ccccc1-2 (stereo not drawn) 20.6%
CN1C(=O)C2(c3ccccc31)N(C)CC(c1ccccc1)C21SC(=S)N(Cc2ccco2)C1=O (stereo not drawn) 6.82%
O=C(Nc1ccc(S(=O)(=O)N2CCCC2)cc1)c1ccc(CN2CCOCC2)cc1 -10.5%
CCN(CC)c1ccc(/C=N/N2C(C)CCCC2C)c(O)c1 (stereo not drawn) 35.2%
Nc1nonc1C(=O)NCCNCc1cc(Br)ccc1OCc1ccccc1F -2.3%
Cn1c(SCc2nc(-c3ccc(Cl)cc3)no2)nnc1-c1cccs1 -18.2%
O=C(COC(=O)c1cc(S(=O)(=O)N2CCOCC2)ccc1O)NCc1ccc2c(c1)OCO2 2.67%
Cc1ccc(COC(=O)c2cc(S(=O)(=O)N3CCCCC3)ccc2N2CCOCC2)cc1 47%
CCNC1CCC(Nc2ccnc3cc(Cl)ccc23)CC1 (stereo not drawn) -13.6%
CCC(C)NS(=O)(=O)c1ccc(S(=O)(=O)N2CCCC3(CCCCC3)C2)cc1 (stereo not drawn) -47.6%
CC(=O)Nc1ccc(NC(=O)CN(c2ccc(C34CC5CC(CC(C5)C3)C4)cc2)S(C)(=O)=O)cc1 197%
CC(CCc1ccco1)NC(=O)CCc1nnc2ccc(NCc3ccccc3Cl)nn12 (stereo not drawn) 147%
CCOc1ccccc1CNc1ncnc2ccc(-c3c(C)noc3C)cc12 -26.9%
OCC[C@@H]1C[C@@H](O)[C@H](O)[C@]2(OCc3ccccc32)O1 -30.9%
Cc1ccc2c(c1)c1c3n2CCN(CCC#N)C3CCC1 (stereo not drawn) 72.5%
COc1ccccc1S(=O)(=O)n1cc(Cc2ccccc2)c(N)n1 2.38%
C=CCNc1nc2c(c(=O)n(C)c(=O)n2C)n1CCCCCC 155%
CCc1nc2ccccc2c(C(=O)OCC(=O)Nc2cccc(S(=O)(=O)N3CCOCC3)c2)c1C 168%
COc1ccc(/C(C)=N/NC(=O)c2cccc(S(=O)(=O)N3CCCC3)c2)c(O)c1 -36.4% [at 16 µM]
COc1ccc(C(O)c2nc3ccccc3n2C)cc1OC (stereo not drawn) -23.7%
CCCCCn1c(C(C)NC(=O)CCC)nc2ccccc21 (stereo not drawn) -31%
Cc1cc2c3c(c1)C1(SCC(=O)N1c1ccc(F)cc1)C(=O)N3C(C)(C)CC2C (stereo not drawn) -68.3% [at 15 µM]
Nc1cc2c(cc1Br)[nH]c(=O)c1ccccc12 -25.2%
CCc1nnc(NC(=O)[C@@H](NC(=O)c2cccc(S(=O)(=O)N(CC)CC)c2)C(C)C)s1 39.5%
COc1ccc(N2CCN(C(=O)C3CCC(Cn4c(=S)[nH]c5ccccc5c4=O)CC3)CC2)cc1 (stereo not drawn) -44.6%
Fc1ccc(-n2nnnc2-c2cnc(-c3cccs3)nc2C(F)(F)F)cc1 91% [at 16 µM]
O=C(N/N=C/c1ccc(-n2ccnc2)cc1)c1cccs1 73.5%
Cc1ccc2c(c1)c1c3n2CCN(CC(N)=O)C3CCC1 (stereo not drawn) 81.6%
COc1ccc2[nH]c3c(N4CCC(O)(c5cccc(C(F)(F)F)c5)CC4)ncnc3c2c1 -82.8%
CCOC(=O)C(C)Oc1cccc2c(=O)n(CC(=O)NCCc3ccc(OC)c(OC)c3)ccc12 (stereo not drawn) -38.6%
CC1(C(=O)NCc2ccc3c(c2)OCO3)CCN1Cc1csc2ccccc12 (stereo not drawn) -13.3%
COc1ccc(NS(=O)(=O)c2cccc(C(=O)NNC(=O)CNC(=O)c3ccc(C)cc3)c2)cc1 35.8%
COc1ccc(NS(=O)(=O)c2ccc3c(c2)OCCO3)cc1OC -10.5%
O=C(Cc1ccc(Cl)cc1Cl)Nc1ccncc1 -15.2%
COc1ccc(/C=C/c2nc(S(=O)(=O)c3ccccc3)c(NCCCN(C)C)o2)cc1OC -36.4% [at 16 µM]
COC(=O)c1ccc(NC(=O)c2ccc(CN3CCOCC3)cc2)cc1 -20.5%
Nc1ccn([C@@H]2O[C@H](C(=O)NCc3ccc4c(c3)OCO4)[C@@H](O)[C@H]2O)c(=O)n1 14.6%
CC(C)CC#Cc1ccc2c(c1)O[C@@H](CN(C)S(=O)(=O)c1ccc(F)cc1)[C@H](C)CN([C@@H](C)CO)S2(=O)=O -29.4%
Cc1cc2ncn(S(=O)(=O)N3CCCCC3)c2cc1C 1.39%
CCN1CCN(S(=O)(=O)c2ccc(Cl)c(C(=O)Nc3ccccc3N3CCCC3)c2)CC1 21.8%
C[C@H]1CN([C@@H](C)CO)C(=O)c2cccc(NC(=O)C3CCCCC3)c2O[C@H]1CN(C)S(C)(=O)=O 11.4%
C[C@@H]1CN([C@@H](C)CO)C(=O)c2cccc(NC(=O)c3cnccn3)c2O[C@H]1CN(C)Cc1ccc(Cl)c(Cl)c1 95.2%
CNC[C@@H]1Oc2c(N)cccc2C(=O)N([C@@H](C)CO)C[C@@H]1C 15.9%
c1csc(-c2csc3ncnc(NCCCN4CCOCC4)c23)c1 -26.2%
Oc1ccc(C=NNc2ccccn2)c(O)c1 23.9% [at 16 µM]
COc1ccc(-c2nnc(Nc3nc4c(OC)cccc4s3)o2)cc1 5.13%
CCn1ncc(C2=NOC(C(=O)Nc3ccc(C)cc3)C2)c1C (stereo not drawn) 6.73% [at 16 µM]
Cc1ccc(-n2nnnc2-c2cnn(-c3ccc(F)cc3)c2C(F)(F)F)cc1 4.65%
C[C@H](CO)N1C[C@H](C)[C@H](CN(C)C(=O)Nc2ccccc2)Oc2c(NS(=O)(=O)c3ccc(F)cc3)cccc2C1=O 84.3% [at 16 µM]
CNC[C@H]1Oc2c(NC(=O)Nc3ccc(C(F)(F)F)cc3)cccc2C(=O)N([C@@H](C)CO)C[C@H]1C 39.4% [at 16 µM]
C[C@@H]1CN([C@H](C)CO)C(=O)c2cc(NS(=O)(=O)c3ccc(F)cc3)ccc2O[C@H]1CN(C)Cc1ccc(C(F)(F)F)cc1 -41.2%
Cc1ccc(-n2ncc3c(N4CCN(c5ccccc5)CC4)ncnc32)c(C)c1 181%
Cc1ccc(Cn2ncc3c(N4CCN(c5ccc(C)cc5)CC4)ncnc32)cc1 -44.6%
COc1cccc(CNc2nc(NCc3ccccc3OC)nc3ccsc23)c1 -21.1%
CCOc1ccc(-c2cc(CCCC(=O)Nc3cccc(OC)c3)no2)cc1 71.3%
Cc1cc(C(C)(C)C)oc1C(=O)N(CC(=O)NC1CCCC1)Cc1ccc(Cl)cc1 -42.4%
CCCc1cc(C(=O)NCc2ccc(OC)cc2)no1 28.6%
O=C(CC1C(=O)NCCN1Cc1cccc(F)c1)NC1CCCCC1 (stereo not drawn) -44.7%
CCN(CCn1cccn1)C(=O)CC1C(=O)NCCN1CCc1ccccc1 (stereo not drawn) -40.9%
COc1ccc(-c2cn3c(C)c(C(=O)Nc4cccc(NC(C)=O)c4)sc3n2)cc1 -22% [at 16 µM]
Cn1cc(S(=O)(=O)N2CCOCC2)cc1C(=O)Nc1cccc(Cl)c1 -25.3%
COc1cccc(CN2CCC2(C)C(=O)Nc2cccc(Oc3ccccc3)c2)c1OC (stereo not drawn) -31.8%
CC(=O)c1ccc([C@H]2C[C@@]34CN(C(=O)OC(C)(C)C)S(=O)(=O)[C@H]3C[C@H]2O4)cc1 40.5%
c1ccc(Cc2cnc(N3CCN(Cc4csc5ccccc45)CC3)nc2)cc1 16.5%
O=C(NNC(=O)C(c1ccccc1)c1ccccc1)c1ccccn1 -20.2%
CC(C)(C)n1nc(Cc2cccc3ccccc23)c2c(N)ncnc21 16.9%
C[C@@H]1CN([C@H](C)CO)C(=O)c2cccc(NC(=O)c3ccncc3)c2O[C@@H]1CN(C)Cc1ccc(C(=O)O)cc1 -18.2%
COc1ccccc1N1CCN(Cc2ccc(O)c3ncccc23)CC1 41.3%
O=C(Nc1ccc(CN2CCOCC2)cc1)c1ccc(-c2cccc(Cl)c2)o1 117%
Cc1cc(C)nc(/N=C(\N)Nc2ccc(CC(=O)OC(C)C)cc2)n1 38.8%
CCC(=O)NC(=S)Nc1cccc(Cl)c1N1CCCCC1 43.4%
COc1ccc([Si](C)(C)[C@H]2[C@H](CCO)O[C@@]3(C(=O)N(Cc4cccc(N5CCOC5=O)c4)c4ccccc43)[C@@H]2C)cc1 -36.4%
O=C(Nc1cccn(Cc2c(Cl)cccc2Cl)c1=O)c1ccc(Cl)cc1 55.6%
O=C(NCc1ccccc1)c1ccc(C(=O)NCc2ccccc2)cc1 -58.9%
